The supplement of paper PMC6555819

Legend:
Assay in all cases: PBM binding z-score (relative to random genomic background probes); higher = stronger binding; sequences stand for … in GC…GCGATTGACAGCGTAGAATGAAGG
[1] = system: PPARg:RXRa DBDmut IVT, anti-RXR (DBD mutation: RXRa K156A/R161A, NR concentration 270 nM, RXRa partner concentration 90 nM)
How it was run: (§1)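 The probes on custom Agilent 4×180K protein-binding microarrays were double-stranded, with 34-nt variable regions bearing direct-repeat seeds, single-nucleotide variants, half-site ablations and random human genomic background sequences. Incubation lasted 1 h with ligand-free nuclear receptor dimers in PBS pH 7.4, 2% milk, 0.02% Triton X-100, 1 mM DTT, 0.2 mg/mL BSA and 0.4 mg/ml salmon testes DNA. Antibodies against each partner (one per run) detected bound dimers, and fluorescence scans were regression-normalized. Binding z-scores take the random background probes as reference.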

[2] = system: PPARg:RXRa IVT, anti-PPARg (NR concentration 270 nM, RXRa partner concentration 90 nM)
How it was run: as §1

[3] = system: PPARg DBDmut:RXRa IVT, anti-PPARg (DBD mutation: PPARg1 K132A/R137A, NR concentration 270 nM, RXRa partner concentration 90 nM)
How it was run: as §1

[4] = system: PPARg DBDmut IVT, anti-PPARg (DBD mutation: PPARg1 K132A/R137A, NR concentration 270 nM)
How it was run: as §1

[5] = system: PPARg homodimer (NR concentration 180 nM)
How it was run: as §1

[6] = system: PXR:RXRa (NR concentration 270 nM, RXRa partner concentration 90 nM)
How it was run: as §1

[7] = system: PXR homodimer (NR concentration 270 nM)
How it was run: as §1

[8] = system: RARa:RXR (NR concentration 270 nM, RXRa partner concentration 90 nM)
How it was run: as §1

[9] = system: RARa homodimer (NR concentration 270 nM)
How it was run: as §1

[10] = system: RARb:RXRa (NR concentration 270 nM, RXRa partner concentration 90 nM)
How it was run: as §1

Row | Sequence | PBM binding z-score [1] | PBM binding z-score [2] | PBM binding z-score [3] | PBM binding z-score [4] | PBM binding z-score [5] | PBM binding z-score [6] | PBM binding z-score [7] | PBM binding z-score [8] | PBM binding z-score [9] | PBM binding z-score [10]
1 | ACTTACGGGTCAACGAGGTTACAGCACGCGTATA | 3.63 | 4.61 | 3.52 | 1.44 | 2.75 | 5.25 | 2.74 | 5.23 | 1.58 | 4.44
2 | TCATATAGGTAAATGCTAGGTGAAAGTGCGATCT | 4.06 | 3.13 | 0.822 | 0.878 | 1.41 | 0.653 | 0.401 | 1.12 | 1.15 | 0.649
3 | GATACAGGGTCAGCTAGAGGCCCGAGTATGGAAA | 0.969 | 2.18 | -0.156 | -0.833 | 1.37 | 1.72 | -0.766 | 2.93 | -0.152 | 3.83
4 | CTCGCAAGGTCGTGCTCAGGTGAGTATACCAAAC | 0.0828 | 0.996 | -0.606 | -0.427 | 0.113 | 1.76 | -0.272 | 2.37 | -0.702 | 2.47
5 | ATCTCTAGGTAACAAGTTCAGTGATAGAGAGGAC | 3.07 | 2.7 | 1.93 | 1.91 | 1.18 | 1.7 | 1.97 | 0.777 | 1.13 | 1.69
6 | CCTAGCGGGCCAATCTGGGTCACTCAAGGCTTGA | 3.83 | 4.82 | -0.426 | -0.554 | 0.532 | 0.83 | -0.579 | 1.49 | -0.347 | 1.45
7 | TCGAGTAGGCTAGGGGCATTCAGAATGGCGTCGA | 0.831 | -0.362 | -1.38 | -1.61 | -0.968 | -0.194 | -0.983 | -0.131 | -1 | 0.171
8 | ATCTCTAGGTAAAGTACAGTGAAAGATCGATAGA | 2.11 | 2.03 | 1.17 | 1.25 | 1.14 | 0.119 | 0.479 | 0.369 | 1.59 | 0.586
9 | GCATATAGGTAATATAAGGTGAAAGTCCGATTGT | 3.84 | 3.32 | 1.58 | 0.946 | 0.929 | 0.702 | 0.375 | 1.78 | 0.541 | 0.618
10 | CAAACTAGGCCACGAAAGGTCAAAGTCGAATGAC | 7.17 | 7.41 | 1.6 | 1.85 | 4.86 | 5.73 | 1.95 | 6 | 2.49 | 4.68
11 | CCTACTGGGCCAAAAAGGTCATTGTTGCCGATAA | 3.95 | 3.99 | -0.0573 | -1.07 | 2.39 | 4.29 | 1.92 | 4.33 | 0.787 | 3.56
12 | CGAACTAGGTCATCCATGACAGTGAATACATTGA | 8.18 | 8.57 | 4.46 | 1.2 | 1.67 | 1.53 | 0.0131 | 2.26 | 0.371 | 3.98
13 | TGTCAAAGTTCAAAGGAAACGTAAGTATCCACAC | -0.506 | 3.75 | 1.36 | 1.26 | 2.31 | 4.33 | 1.78 | 3.21 | 1.06 | 4.95
14 | TTACCAAGGTGAAGGTCGTTGCTCCCTCTGTAGA | 2.04 | 3.56 | -0.269 | 0.0241 | 1.17 | 1.46 | 0.225 | 1.65 | -0.269 | 2.39
15 | CCGACCGGGGCAAAGGTTACCATACTCAGTACGA | 0.771 | 3.62 | -1.08 | -1.57 | 1.59 | 2.84 | -0.256 | 4.81 | -0.0897 | 2.66
16 | CCGACTGGGGCAGAAGGTTACCATAAGCCAGCCC | 1.61 | 1.92 | -0.993 | -1.69 | 0.826 | 0.166 | 0.188 | 0.736 | -0.0153 | 1.25
17 | TCTAGTTGATCACGGAGGTCACACACGACGGGTA | 1.39 | 2.26 | 0.727 | 1.1 | 2.02 | 4.29 | 1.44 | 4.94 | 0.922 | 3.24
18 | CCTAGTGGGCCATCAGGTCATTGATATCAACGTT | 4.56 | 5.23 | -0.169 | 0.327 | 1.35 | 1.62 | 0.58 | 1.86 | 0.517 | 1.94
19 | TCGATTAGTTGAAGGGCAACCGACGAGTCCGTTT | 1.72 | 0.195 | 0.000817 | 0.136 | -0.0561 | 0.157 | 0.0884 | 0.128 | 0.353 | 1.2
20 | ACTATTTGTTGACTTAGGGCAACCGATACGACGC | 0.22 | 0.532 | 1.51 | 1.78 | 0.884 | 0.185 | 0.38 | 0.364 | 0.997 | 1.03
21 | CGTCAAAGTTCAAGGTAGCGTAACAGAAAGCAGC | 0.367 | 1.36 | -0.0381 | 0.0782 | 3.03 | 3.84 | 2.73 | 3.35 | 0.828 | 5.01
22 | ATCGAAAGGTCGAGGTGATTATAGAGAAAGGGAA | 0.469 | 2.16 | 1.08 | 1.21 | 1.85 | 2.51 | 0.0251 | 3 | 0.473 | 4.2
23 | CGTCCAAGCTCAAAGGTCAGTGAAGAGATGACGG | 0.0789 | 1.7 | -0.175 | -0.869 | 3.43 | 3.24 | 0.202 | 4.05 | 1.36 | 4.48
24 | ATCGAAAGGTAGAGGTGAGTATAGAGAAAGGGAA | -0.16 | 0.688 | 0.622 | 0.766 | 0.946 | 0.265 | 0.595 | 0.402 | 0.765 | 1.28
25 | AATACAGGGTCCCTAGGCCAGAGTAGGTACGAAT | -0.243 | 0.245 | -0.698 | -1.31 | -0.659 | -0.49 | -0.525 | -0.409 | 0.104 | 0.138
